In PMC4081100, “A DNA-binding-site landscape and regulatory network analysis for NAC transcription factors in Arabidopsis thaliana”:

Assays:
Assay in all cases: universal protein binding microarray (PBM); transcription factors of Arabidopsis thaliana; high values mean tight binding
GST-ANAC092(1-176) = molecular target: T1, GST-ANAC092(1-176) (Arabidopsis thaliana, UniProt Q9FKA0 1-176); conditions: protein: recombinant; tags: GST; chain copies: 2; dsDNA, one strand shown
T1 sequence: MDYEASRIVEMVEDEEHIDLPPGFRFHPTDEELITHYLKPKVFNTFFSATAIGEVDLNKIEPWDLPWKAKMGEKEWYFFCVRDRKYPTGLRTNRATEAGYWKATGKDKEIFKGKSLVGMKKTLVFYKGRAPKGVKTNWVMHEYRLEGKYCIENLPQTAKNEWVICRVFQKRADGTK
Outline: (§1)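 For zinc-finger proteins, zinc acetate was added while GST-tagged NAC-domain, full-length or DNA-binding-domain proteins were induced in cells. Purification used glutathione–Sepharose 4B, and quantification used A280 or anti-GST western blot. Custom all-10-mer Agilent 4 × 180K arrays, made double-stranded by primer extension, each received a protein at 200 to 500 nM final in duplicate. Scoring covered gapped and ungapped 8-mers, with binding given as the normalised enrichment score (E-score).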

GST-NTL6(1-168) = GST-NTL6(1-168) (Arabidopsis thaliana, UniProt Q9SCK6 1-168); conditions: protein: recombinant; tags: GST; chain copies: 2; dsDNA, one strand shown
Sequence of GST-NTL6(1-168) (Q9SCK6 1-168): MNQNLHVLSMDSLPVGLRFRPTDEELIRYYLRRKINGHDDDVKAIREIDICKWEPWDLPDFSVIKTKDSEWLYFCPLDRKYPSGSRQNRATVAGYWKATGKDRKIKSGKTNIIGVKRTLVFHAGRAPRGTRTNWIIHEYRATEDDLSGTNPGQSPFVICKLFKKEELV
Outline: as §1

GST-ANAC055(1-171) = molecular target: T2, GST-ANAC055(1-171) (Arabidopsis thaliana, UniProt Q9LDY8 1-171); conditions: protein: recombinant; tags: GST; chain copies: 2; dsDNA, one strand shown
T2 sequence: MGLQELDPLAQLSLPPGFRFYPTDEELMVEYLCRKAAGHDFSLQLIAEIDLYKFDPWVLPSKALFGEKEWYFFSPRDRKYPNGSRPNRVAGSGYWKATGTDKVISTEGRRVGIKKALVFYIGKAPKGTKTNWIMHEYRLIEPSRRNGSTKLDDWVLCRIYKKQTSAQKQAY
Outline: as §1

GST-ATAF1 NAC domain = molecular target: T3, GST-ATAF1 NAC domain (Arabidopsis thaliana, UniProt Q39013 7-158); conditions: protein: recombinant; tags: GST; chain copies: 2; dsDNA, one strand shown
T3 sequence: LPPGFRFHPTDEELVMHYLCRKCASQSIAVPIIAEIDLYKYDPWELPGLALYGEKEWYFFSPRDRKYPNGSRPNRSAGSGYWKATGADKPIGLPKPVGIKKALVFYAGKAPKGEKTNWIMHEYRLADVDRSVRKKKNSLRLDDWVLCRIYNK
Outline: as §1

[1] = molecular target: T4, GST-ANAC092(1-285) full length (Arabidopsis thaliana, UniProt Q9FKA0 1-285); conditions: protein: recombinant; tags: GST; chain copies: 2; dsDNA, one strand shown
T4 sequence: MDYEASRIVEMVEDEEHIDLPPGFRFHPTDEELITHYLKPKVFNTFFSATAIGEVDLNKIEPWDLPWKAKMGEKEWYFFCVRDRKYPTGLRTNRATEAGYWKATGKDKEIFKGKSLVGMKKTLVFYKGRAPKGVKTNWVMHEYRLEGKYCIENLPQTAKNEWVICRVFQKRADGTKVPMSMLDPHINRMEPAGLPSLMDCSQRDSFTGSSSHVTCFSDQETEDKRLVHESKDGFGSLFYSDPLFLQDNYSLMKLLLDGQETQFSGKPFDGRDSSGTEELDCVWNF
Outline: as §1

GST-NST2(1-184) = molecular target: T5, GST-NST2(1-184) (Arabidopsis thaliana, UniProt Q9M274 1-184); conditions: protein: recombinant; tags: GST; chain copies: 2; dsDNA, one strand shown
T5 sequence: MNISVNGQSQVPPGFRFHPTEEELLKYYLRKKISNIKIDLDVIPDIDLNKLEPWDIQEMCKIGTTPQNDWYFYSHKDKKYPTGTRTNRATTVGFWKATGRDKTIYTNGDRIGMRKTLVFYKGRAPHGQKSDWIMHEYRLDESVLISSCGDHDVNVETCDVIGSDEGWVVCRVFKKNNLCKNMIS
Outline: as §1

GST-NTL8 NAC domain = molecular target: T6, GST-NTL8 NAC domain (Arabidopsis thaliana, UniProt Q9XIN7 14-156); conditions: protein: recombinant; tags: GST; chain copies: 2; dsDNA, one strand shown
T6 sequence: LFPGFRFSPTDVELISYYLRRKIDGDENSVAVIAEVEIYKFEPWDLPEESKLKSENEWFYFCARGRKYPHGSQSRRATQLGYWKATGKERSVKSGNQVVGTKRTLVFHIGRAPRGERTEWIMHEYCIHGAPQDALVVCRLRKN
Outline: as §1

GST-SND1(1-203) = molecular target: T7, GST-SND1(1-203) (Arabidopsis thaliana, UniProt Q9LPI7 1-203); conditions: protein: recombinant; tags: GST; chain copies: 2; dsDNA, one strand shown
T7 sequence: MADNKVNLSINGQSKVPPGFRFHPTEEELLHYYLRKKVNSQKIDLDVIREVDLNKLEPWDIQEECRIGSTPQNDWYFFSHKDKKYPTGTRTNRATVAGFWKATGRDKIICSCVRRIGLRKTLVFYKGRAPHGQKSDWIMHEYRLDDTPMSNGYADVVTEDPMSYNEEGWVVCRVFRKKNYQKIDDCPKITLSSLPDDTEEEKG
Outline: as §1

GST-VND3 NAC domain = molecular target: T8, GST-VND3 NAC domain (Arabidopsis thaliana, UniProt Q9FH59 12-162); conditions: protein: recombinant; tags: GST; chain copies: 2; dsDNA, one strand shown
T8 sequence: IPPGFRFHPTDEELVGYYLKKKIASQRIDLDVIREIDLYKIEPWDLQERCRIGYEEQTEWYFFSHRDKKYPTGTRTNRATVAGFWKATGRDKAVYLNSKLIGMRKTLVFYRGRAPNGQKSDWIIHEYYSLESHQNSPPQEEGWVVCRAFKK
Outline: as §1

GST-WRKY1(266-371) = GST-WRKY1(266-371) (Arabidopsis thaliana, UniProt Q9SI37 266-371); conditions: protein: recombinant; tags: GST; dsDNA, one strand shown
Sequence of GST-WRKY1(266-371) (Q9SI37 266-371): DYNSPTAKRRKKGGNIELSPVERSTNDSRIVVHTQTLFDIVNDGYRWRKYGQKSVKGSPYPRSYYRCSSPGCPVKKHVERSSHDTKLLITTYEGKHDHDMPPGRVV
Outline: as §1

GST-NAP(1-166) = molecular target: T9, GST-NAP(1-166) (Arabidopsis thaliana, UniProt O49255 1-166); conditions: protein: recombinant; tags: GST; chain copies: 2; dsDNA, one strand shown
T9 sequence: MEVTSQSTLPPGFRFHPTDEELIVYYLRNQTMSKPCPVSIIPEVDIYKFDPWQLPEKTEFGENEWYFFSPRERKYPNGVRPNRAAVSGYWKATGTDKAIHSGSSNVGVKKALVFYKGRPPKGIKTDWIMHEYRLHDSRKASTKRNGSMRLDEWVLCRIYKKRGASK
Outline: as §1

GST-VND7 NAC domain = molecular target: T10, GST-VND7 NAC domain (Arabidopsis thaliana, UniProt Q9C8W9 9-158); conditions: protein: recombinant; tags: GST; chain copies: 2; dsDNA, one strand shown
T10 sequence: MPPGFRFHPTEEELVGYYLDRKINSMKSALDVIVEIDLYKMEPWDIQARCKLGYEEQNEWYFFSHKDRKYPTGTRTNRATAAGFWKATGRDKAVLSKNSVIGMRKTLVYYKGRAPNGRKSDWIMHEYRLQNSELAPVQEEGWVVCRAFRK
Outline: as §1

GST-ANAC019 NAC domain = molecular target: T11, GST-ANAC019 NAC domain (Arabidopsis thaliana, UniProt Q9C932 14-162); conditions: protein: recombinant; tags: GST; chain copies: 2; dsDNA, one strand shown
T11 sequence: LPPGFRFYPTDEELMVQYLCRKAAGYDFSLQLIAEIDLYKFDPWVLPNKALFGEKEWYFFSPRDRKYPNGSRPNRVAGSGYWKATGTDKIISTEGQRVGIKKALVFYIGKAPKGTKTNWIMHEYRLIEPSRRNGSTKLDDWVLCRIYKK
Outline: as §1

Sequence	binding signal (GST-ANAC092(1-176)) [E-score]	binding signal (GST-NTL6(1-168)) [E-score]	binding signal (GST-ANAC055(1-171)) [E-score]	binding signal (GST-ATAF1 NAC domain) [E-score]	binding signal [1] [E-score]	binding signal (GST-NST2(1-184)) [E-score]	binding signal (GST-NTL8 NAC domain) [E-score]	binding signal (GST-SND1(1-203)) [E-score]	binding signal (GST-VND3 NAC domain) [E-score]	binding signal (GST-WRKY1(266-371)) [E-score]	binding signal (GST-NAP(1-166)) [E-score]	binding signal (GST-VND7 NAC domain) [E-score]	binding signal (GST-ANAC019 NAC domain) [E-score]
TTAAGGAA	0.11	0.48	0.0521	0.0827	0.131	0.139	0.293	0.39	0.24	0.0668			
ATGCGTAA	0.319		0.108	0.115	0.356	0.243		0.436	0.217		0.175	0.188	
ACACGGCA	0.481		0.479	0.446	0.481	0.245	0.0652	0.148	0.463		0.457	0.481	0.485
AGCGTAAA	0.223			0.12	0.241	0.244		0.413	0.15		0.126	0.119	0.0508
TCGGTCAA	0.132	0.0645	0.0819			0.0703		0.0612	0.0724	0.49	0.097		
CCTTACCC		0.366			0.0872		0.404	0.167	0.0668			0.0637	
TTAAGAAA	0.151	0.461	0.0935	0.195	0.227	0.142	0.273	0.367	0.0817	0.116			
CTTTACGC	0.294				0.302	0.193		0.408	0.0839		0.081	0.137	0.0905
ACGCTACC	0.455			0.144	0.48	0.34		0.475	0.0872		0.0969	0.181	0.118
CGTCAACA	0.149	0.0991	0.135	0.156	0.196	0.111		0.181	0.0753	0.435	0.116		0.0912
AAGGTCAA	0.138	0.252	0.106	0.146	0.0845	0.0822	0.0854	0.144	0.101	0.484			
GTTAAGGA	0.116	0.424	0.165	0.11	0.0916	0.16	0.273	0.276	0.176	0.0559			0.178
CACGTTAG	0.387		0.0916	0.13	0.412	0.117		0.237	0.164		0.0974	0.0853	
ATGGCGTA	0.393			0.185	0.426	0.299		0.452	0.149		0.184	0.192	
ACGGAACT	0.292		0.438	0.392	0.277	0.159	0.109	0.178	0.417		0.452	0.445	0.468
AATACTTA		0.405	0.162	0.254	0.104	0.0916	0.0845	0.0985	0.187			0.0602	0.135
TTGACCAA	0.232		0.0923	0.066	0.226			0.0845	0.0958	0.491			0.063

Sequence	binding signal (GST-ANAC092(1-176)) [E-score]	binding signal (GST-NTL6(1-168)) [E-score]	binding signal (GST-ANAC055(1-171)) [E-score]	binding signal (GST-ATAF1 NAC domain) [E-score]	binding signal [1] [E-score]	binding signal (GST-NST2(1-184)) [E-score]	binding signal (GST-NTL8 NAC domain) [E-score]	binding signal (GST-SND1(1-203)) [E-score]	binding signal (GST-VND3 NAC domain) [E-score]	binding signal (GST-WRKY1(266-371)) [E-score]	binding signal (GST-NAP(1-166)) [E-score]	binding signal (GST-VND7 NAC domain) [E-score]	binding signal (GST-ANAC019 NAC domain) [E-score]
AGTTGACG	0.0881		0.0862	0.213		0.107		0.198	0.0565	0.43	0.0554		0.0919
CTTCCTTA	0.158	0.447			0.104	0.151	0.223	0.21	0.0785	0.0845			0.0721
GTAGTCAA		0.0675	0.168	0.191		0.112		0.0829	0.134	0.478	0.0663		
GTTTCCTA	0.118	0.0734	0.133	0.212	0.179	0.169	0.404	0.106	0.179		0.118		0.158
ACGCGACC	0.283				0.423	0.0828		0.367		0.342		0.0778	0.0639
ACCGTCAA					0.117			0.148	0.126	0.41	0.092		0.156
CAGTCAAA	0.125	0.0796	0.063	0.11	0.0634		0.104	0.124		0.478	0.0821	0.0973	0.0978
TGACTCAA		0.118		0.0764	0.131			0.0975	0.113	0.419			
CACGCATA	0.397		0.0626		0.411	0.121		0.18	0.116		0.147		
ACACTCCA	0.398		0.15	0.17	0.429	0.226		0.278	0.0605				0.0899
TGAAGTCA		0.229			0.133	0.0789	0.165	0.196	0.0873	0.426			
ACACGCCT	0.319		0.173	0.212	0.411			0.0623	0.0938				0.189
ATTAAGTA	0.0822	0.441	0.182	0.215	0.144	0.231		0.267	0.131				
GTCAAGTA			0.0988	0.136	0.186			0.0698	0.137	0.417			
GTCAAAAA	0.114			0.154	0.0617	0.121	0.0654	0.216		0.442		0.0546	0.0995
GTCAAAAC				0.178	0.11		0.0569	0.148	0.176	0.447	0.111		
CTTGACTA			0.0781	0.142		0.0888	0.0949	0.0644	0.159	0.462			0.0925
